From PubChem BioAssay
Values without a mark were called inactive. The source made the active and inactive calls.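 The calls were made as follows, unless noted: active = compound that reduces growth-factor-driven endothelial tube area in a mixed cell culture, no cutoff stated; inactive = the rest.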

Experiment: inhibition of endothelial tube formation, primary screen, imaging, VEGF stimulated, CD31 staining, tube area, NPC library (AID 1117340)
Conditions: VEGF-stimulated ADSC/ECFC co-culture, at 10 µM, active compounds read high

SMILES | tube area decrease
CCCCN(CCCC)CCC(O)c1cc2c(Cl)cc(Cl)cc2c2cc(C(F)(F)F)ccc12 (stereo unspecified) | 96.1% (active)
CCC(=O)O[C@]1(C(=O)SCF)[C@H](C)C[C@H]2[C@@H]3C[C@H](F)C4=CC(=O)C=C[C@]4(C)[C@@]3(F)[C@@H](O)C[C@@]21C | -19.4%
CC1(C)O[C@@H]2C[C@H]3[C@@H]4C[C@H](F)C5=CC(=O)C=C[C@]5(C)[C@@]4(F)[C@@H](O)C[C@]3(C)[C@]2(C(=O)CO)O1 | 14.7%
NC(N)=NC(=O)Cc1c(Cl)cccc1Cl | 11.5%
Cc1cn[nH]c1 | 4.6%
NS(=O)(=O)c1cc2c(cc1Cl)NC(C1CC3C=CC1C3)NS2(=O)=O (stereo unspecified) | 2.9%
CC(=O)O[C@H]1C[C@@H]2CC[C@@H]3[C@H](CC[C@@]4(C)[C@H]3C[C@H]([N+]3(C)CCCCC3)[C@@H]4OC(C)=O)[C@@]2(C)C[C@@H]1N1CCCCC1 | 4.6%
CCCCNc1c(C(=O)OCC)c(C)nc2c1cnn2CC | 10.7%
C#C[C@]1(O)CC[C@H]2[C@@H]3[C@H](C)CC4=C(CCC(=O)C4)[C@H]3CC[C@@]21C | -5.2%
NCCS(=O)(=O)O | -12%
C#C[C@]1(O)CC[C@H]2[C@@H]3CCc4cc(O)ccc4[C@H]3CC[C@@]21C | 85.8% (active)
C#C[C@]1(O)CC[C@H]2[C@@H]3CCc4cc(OC)ccc4[C@H]3CC[C@@]21C | 10.3%
O=C(O)CSCC(=O)NC1CCSC1=O (stereo unspecified) | -2.7%
COc1ncnc(NS(=O)(=O)c2ccc(N)cc2)c1OC | -10.7%
COc1cc2c(N3CCN(C(=O)Nc4ccc(OC(C)C)cc4)CC3)ncnc2cc1OCCCN1CCCCC1 | 11%
Cc1cc2c(C(C)C)c(O)c(O)c(C=O)c2c(O)c1-c1c(C)cc2c(C(C)C)c(O)c(O)c(C=O)c2c1O | 110% (active)
Oc1ccc(OCc2ccccc2)cc1 | 0.5%
C[n+]1c2cc(N)ccc2cc2ccc(N)cc21 (tested in a mixture with another compound) | -105%
CCOC(=O)O[C@]1(C(=O)OCCl)CC[C@H]2[C@@H]3CCC4=CC(=O)C=C[C@]4(C)[C@H]3[C@@H](O)C[C@@]21C | -0.4%

SMILES | tube area decrease
Cc1nc(-c2ccc(OCC(C)C)c(C#N)c2)sc1C(=O)O | -47.3%
COc1cc(C(=O)OCCCN2CCCN(CCCOC(=O)c3cc(OC)c(OC)c(OC)c3)CC2)cc(OC)c1OC | 4.6%
Cc1cnc(C(=O)O)c[n+]1[O-] | 9.6%
COC(=O)[C@H]1[C@H]2C[C@@H]3c4[nH]c5cc(OC)ccc5c4CCN3C[C@H]2C[C@@H](OC(=O)c2cc(OC)c(OC)c(OC)c2)[C@@H]1OC | 22.8%
CO[C@@H]1[C@@H](OC(N)=O)[C@@H](O)[C@H](Oc2ccc3c(O)c(NC(=O)c4ccc(O)c(CC=C(C)C)c4)c(=O)oc3c2C)OC1(C)C | -1.9%
COCCCOc1cc(C[C@@H](C[C@H](N)[C@@H](O)C[C@H](C(=O)NCC(C)(C)C(N)=O)C(C)C)C(C)C)ccc1OC | 19.9%
CN1CCN2c3ccccc3Cc3ccccc3C2C1 (stereo unspecified) | 26.3%
C[C@@H]1CN(c2c(F)c(N)c3c(=O)c(C(=O)O)cn(C4CC4)c3c2F)C[C@H](C)N1 | -14.6%
O=NN(CCCl)C(=O)NC1CCCCC1 | 56.7% (active)
CNC[C@H](O)[C@@H](O)[C@H](O)[C@H](O)CO | -17.1%
CCC(C)n1ncn(-c2ccc(N3CCN(c4ccc(OC[C@H]5CO[C@](Cn6cncn6)(c6ccc(Cl)cc6Cl)O5)cc4)CC3)cc2)c1=O (stereo partly specified) | 96.5% (active)
O=P(O)(O)C(O)(Cc1cccnc1)P(=O)(O)O | 18.1%
CN(C)c1ccc2nc3ccc(=[N+](C)C)cc-3sc2c1 | 103% (active)
CC1=C(C)C(=O)C(C(CCCCCC(=O)O)c2ccccc2)=C(C)C1=O (stereo unspecified) | -6.8%
C#CCN[C@@H]1CCc2ccccc21 | 3.2%
CCCCCN(C)CCC(O)(P(=O)(O)O)P(=O)(O)O | -11.9%
Cc1c[nH]c2ccccc12 | 5.5%
CC(C)(C)NC(=O)[C@H]1CC[C@H]2[C@@H]3CC[C@H]4NC(=O)C=C[C@]4(C)[C@H]3CC[C@]12C | 8.2%
O=C(O)CN1C(=O)c2cccc3cccc(c23)C1=O | -6.3%

Experiment: glucagon-like peptide 1 release enhancers, primary assay, NCI-H716 cell line, NPC library (AID 1117341;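 active = compound raises GLP1 secretion from the human gut endocrine cells, with no numeric limit stated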; also: reference of the scale not given here)
Conditions: NCI-H716 cells, at 10 µM, active compounds read high

SMILES | GLP1 secretion stimulation
CCCCN(CCCC)CCC(O)c1cc2c(Cl)cc(Cl)cc2c2cc(C(F)(F)F)ccc12 (stereo unspecified) | -0.7%
CCC(=O)O[C@]1(C(=O)SCF)[C@H](C)C[C@H]2[C@@H]3C[C@H](F)C4=CC(=O)C=C[C@]4(C)[C@@]3(F)[C@@H](O)C[C@@]21C | 9.8%
CC1(C)O[C@@H]2C[C@H]3[C@@H]4C[C@H](F)C5=CC(=O)C=C[C@]5(C)[C@@]4(F)[C@@H](O)C[C@]3(C)[C@]2(C(=O)CO)O1 | -0.6%
NC(N)=NC(=O)Cc1c(Cl)cccc1Cl | -3%
Cc1cn[nH]c1 | 1.6%
NS(=O)(=O)c1cc2c(cc1Cl)NC(C1CC3C=CC1C3)NS2(=O)=O (stereo unspecified) | -2.5%
CC(=O)O[C@H]1C[C@@H]2CC[C@@H]3[C@H](CC[C@@]4(C)[C@H]3C[C@H]([N+]3(C)CCCCC3)[C@@H]4OC(C)=O)[C@@]2(C)C[C@@H]1N1CCCCC1 | 13.2%
CCCCNc1c(C(=O)OCC)c(C)nc2c1cnn2CC | 3.7%
C#C[C@]1(O)CC[C@H]2[C@@H]3[C@H](C)CC4=C(CCC(=O)C4)[C@H]3CC[C@@]21C | 4.4%
NCCS(=O)(=O)O | 0.3%
C#C[C@]1(O)CC[C@H]2[C@@H]3CCc4cc(O)ccc4[C@H]3CC[C@@]21C | -3.4%
C#C[C@]1(O)CC[C@H]2[C@@H]3CCc4cc(OC)ccc4[C@H]3CC[C@@]21C | 16.1%
O=C(O)CSCC(=O)NC1CCSC1=O (stereo unspecified) | -0.3%
COc1ncnc(NS(=O)(=O)c2ccc(N)cc2)c1OC | 8.3%
COc1cc2c(N3CCN(C(=O)Nc4ccc(OC(C)C)cc4)CC3)ncnc2cc1OCCCN1CCCCC1 | 11.5%
Cc1cc2c(C(C)C)c(O)c(O)c(C=O)c2c(O)c1-c1c(C)cc2c(C(C)C)c(O)c(O)c(C=O)c2c1O | 76.4% (active)
Oc1ccc(OCc2ccccc2)cc1 | 2.7%
C[n+]1c2cc(N)ccc2cc2ccc(N)cc21 (tested in a mixture with another compound) | 5.7%
CCOC(=O)O[C@]1(C(=O)OCCl)CC[C@H]2[C@@H]3CCC4=CC(=O)C=C[C@]4(C)[C@H]3[C@@H](O)C[C@@]21C | 0.9%

SMILES | GLP1 secretion stimulation
Cc1nc(-c2ccc(OCC(C)C)c(C#N)c2)sc1C(=O)O | 4.1%
COc1cc(C(=O)OCCCN2CCCN(CCCOC(=O)c3cc(OC)c(OC)c(OC)c3)CC2)cc(OC)c1OC | 7.5%
Cc1cnc(C(=O)O)c[n+]1[O-] | -4.7%
COC(=O)[C@H]1[C@H]2C[C@@H]3c4[nH]c5cc(OC)ccc5c4CCN3C[C@H]2C[C@@H](OC(=O)c2cc(OC)c(OC)c(OC)c2)[C@@H]1OC | 3.6%
CO[C@@H]1[C@@H](OC(N)=O)[C@@H](O)[C@H](Oc2ccc3c(O)c(NC(=O)c4ccc(O)c(CC=C(C)C)c4)c(=O)oc3c2C)OC1(C)C | 0.7%
COCCCOc1cc(C[C@@H](C[C@H](N)[C@@H](O)C[C@H](C(=O)NCC(C)(C)C(N)=O)C(C)C)C(C)C)ccc1OC | -4.7%
CN1CCN2c3ccccc3Cc3ccccc3C2C1 (stereo unspecified) | 3.1%
C[C@@H]1CN(c2c(F)c(N)c3c(=O)c(C(=O)O)cn(C4CC4)c3c2F)C[C@H](C)N1 | 0.3%
O=NN(CCCl)C(=O)NC1CCCCC1 | -0.1%
CNC[C@H](O)[C@@H](O)[C@H](O)[C@H](O)CO | 10.1%
CCC(C)n1ncn(-c2ccc(N3CCN(c4ccc(OC[C@H]5CO[C@](Cn6cncn6)(c6ccc(Cl)cc6Cl)O5)cc4)CC3)cc2)c1=O (stereo partly specified) | 2.2%
O=P(O)(O)C(O)(Cc1cccnc1)P(=O)(O)O | 0.1%
CN(C)c1ccc2nc3ccc(=[N+](C)C)cc-3sc2c1 | 280% (active)
CC1=C(C)C(=O)C(C(CCCCCC(=O)O)c2ccccc2)=C(C)C1=O (stereo unspecified) | 4%
C#CCN[C@@H]1CCc2ccccc21 | 0%
CCCCCN(C)CCC(O)(P(=O)(O)O)P(=O)(O)O | -0.5%
Cc1c[nH]c2ccccc12 | -1.7%
CC(C)(C)NC(=O)[C@H]1CC[C@H]2[C@@H]3CC[C@H]4NC(=O)C=C[C@]4(C)[C@H]3CC[C@]12C | 6.1%
O=C(O)CN1C(=O)c2cccc3cccc(c23)C1=O | 1.6%
